A short description of test [1]: NCI Yeast Anticancer Drug Screen. Data for the rad50 strain (AID 155).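 Note: 0% = growth of vehicle-only cultures of the same strain.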 The settings on record: S. cerevisiae rad50 strain growth inhibition; at 50.0 µM; active compounds read high. The gist of the method: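 DNA repair mutant yeast, compound exposure, growth read-out; inhibition is taken relative to vehicle.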
Test [2] can be described thus: NCI Yeast Anticancer Drug Screen. Data for the mec2-1 strain (AID 157). The settings on record: S. cerevisiae mec2-1 strain, at 50.0 µM, active compounds read high. The gist of the method: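 Strain: mec2-1 (DNA repair/cell cycle alteration). Compound exposure, then growth measured; inhibition expressed relative to vehicle.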
A short description of test [3]: NCI Yeast Anticancer Drug Screen. Data for the sgs1 mgt1 strain (AID 161).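 Note: 0% = growth of cultures given vehicle only.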 The settings on record: S. cerevisiae sgs1 mgt1 strain, at 50.0 µM, active compounds read high. In short, it runs like this: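 Read-out: growth inhibition vs vehicle controls. Cells: mutant yeast strain deficient in DNA damage repair.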
A short description of test [4]: NCI Yeast Anticancer Drug Screen. Data for the cln2 rad14 strain (AID 165).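 Note: 0% = growth equal to vehicle treated cultures.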 The settings on record: S. cerevisiae cln2 rad14 strain, at 50.0 µM, active compounds read high. In short, it runs like this: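 Compounds are applied to the cln2 rad14 yeast strain, and growth is then compared with that of vehicle-treated cultures to give inhibition.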
Test [5] in a line: NCI Yeast Anticancer Drug Screen. Data for the bub3 strain (AID 167). The settings on record: S. cerevisiae bub3 mutant strain, at 50.0 µM, active compounds read high. The gist of the method:
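In this screen, a yeast mutant lacking normal mitotic checkpoint function is challenged with compound. Relative growth versus vehicle gives the inhibition value.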

Test [6] in a line: NCI Yeast Anticancer Drug Screen. Data for the mlh1 rad18 strain (AID 175). The settings on record: S. cerevisiae mlh1 rad18 strain growth inhibition; at 50.0 µM; active compounds read high. In short, it runs like this:
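Read-out is yeast growth inhibition, calculated against vehicle-only controls. The compound was applied to a strain engineered with DNA damage repair alterations.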

SMILES strings stand for the structures. About 79,000 compounds went through this panel and 15% of them were active in at least one assay; those are over-represented in the sample as a whole. A number with no mark means an inactive call. The source made the active and inactive calls. Cut-off read from the data, not from the text of the source: active = growth inhibition above about 70%; inactive = the rest.

For `COc1cc(C=C2C(=O)NC(=S)NC2=O)cc(OC)c1OC`, the growth inhibition in test [1] was 5.05%; in test [2], -15.9%; in test [3], 3.35%; in test [4] it was 18.6%; in test [5], -1.35%; in test [6] it was -0.95%.

On to `CCC1(CCO)C(=O)NC(=O)NC1=O`, for which the growth inhibition in test [1] is -1.6%; in test [2], -48.9%; in test [3], -0.4%; in test [4] it was -12.2%; in test [5], -14.8%; in test [6], -2.7%.

On to `CCOP(=O)(NC(C)(C)C)OCC`, for which the growth inhibition in test [1] was -15.1%; in test [2] it was -54%; in test [3], -21.4%; in test [4] it was 8%; in test [5] it was -26.1%; in test [6], -12.8%.

Turning to `CCOP(=S)(OCC)Oc1ccc2c(c1)OC(=O)C1(Cl)C2(C)C2(Cl)C(=O)Oc3cc(OP(=S)(OCC)OCC)ccc3C12C` (stereo unspecified), the growth inhibition in test [1] was 10.2%; in test [2] it was 4.75%; in test [3], 3.45%; in test [4], 15.1%; in test [5] it was 2.05%; in test [6], 1.45%.

Regarding `Nc1ccc2ncccc2c1` (tested in a mixture with another compound), the growth inhibition in test [1] is 39.2%; in test [2], 97.5% (active); in test [3] it was 45.5%; in test [4] it was 56.4%; in test [5], 46.5%; in test [6] it was 26.2%.

For the molecule `Cc1cc(S(=O)(=O)F)ccc1NC(=O)NCc1ccc(N2C(N)=NC(N)=NC2(C)C)cc1`, the growth inhibition in test [1] is -6.25%; in test [2], -18%; in test [3], -3.95%; in test [4], -37.7%; in test [5] it was -9.4%; in test [6], -8.3%.

Consider `N/C(=N\NS(=O)(=O)c1ccccc1)N[N+](=O)[O-]`, for which the growth inhibition was -3.1% in test [1]; 21.7% in test [2]; 7.05% in test [3]; -8.55% in test [4]; 24.2% in test [5]; 7.25% in test [6].

For the molecule `CCCCS(=O)(=O)C(c1ccccc1)c1ccccc1`, the growth inhibition in test [1] is 69.2%; in test [2], 97.4% (active); in test [3], 96% (active); in test [4], 56.5%; in test [5], 96.5% (active); in test [6], 96.4% (active).

In the case of `Cc1cc(CCl)cc(=O)[nH]1`, the growth inhibition in test [1] is -9.75%; in test [2] it was -0.7%; in test [3], -7.55%; in test [4], -8.9%; in test [5], -20.6%; in test [6] it was 12.2%.

On to `CC(C)N(C(C)C)P(OCCC#N)OC1CC(n2cnc3c(=O)[nH]cnc32)OC1COC(=O)NCCCCCCNC(=O)OC(C)(C)c1ccc(-c2ccccc2)cc1` (stereo unspecified), for which the growth inhibition was -11.2% in test [1]; -26.4% in test [2]; -27% in test [3]; 10% in test [4]; 12.8% in test [5]; -18.4% in test [6].

As for `COC12CC3C4=CCOC5CC(=O)N6c7ccccc7C1(CCN2C4)C6C53` (stereo unspecified), the growth inhibition in test [1] was 5.3%; in test [2] it was -23.8%; in test [3] it was 13.3%; in test [4], 16.9%; in test [5], 15.2%; in test [6], 15.4%.

On to `Cn1cnnc1[N+](=O)[O-]`, for which the growth inhibition in test [1] is 1.75%; in test [2], 5.85%; in test [3], -11.4%; in test [4], -1.1%; in test [5], 3.25%; in test [6], 15.7%.

As for `COc1ccccc1P(=S)(c1ccccc1)c1ccccc1`, the growth inhibition in test [1] was 31%; in test [2], 24.3%; in test [3] it was 17.6%; in test [4], 38%; in test [5], 27.2%; in test [6], 24.2%.

Take `O=C([O-])C(=O)[O-].[Co+3].[NH2-].[NH2-].[NH2-].[NH2-].[O-][Cl+3]([O-])([O-])O`: the growth inhibition was 18.5% in test [1]; 21.9% in test [2]; 13.2% in test [3]; 15.7% in test [4]; 18.1% in test [5]; 36.8% in test [6].

Take `C1CC[N-]CC1.C1CC[N-]CC1.[Cl][Pt+2]([Cl])([Cl])[Cl]`: the growth inhibition in test [1] is 4.65%; in test [2], -10.3%; in test [3], 7.8%; in test [4], -48.9%; in test [5], -0.8%; in test [6], -18.8%.

Take `CN1CN(c2ccccc2)C2(CCN(CCC3Oc4ccccc4O3)CC2)C1=O`: the growth inhibition in test [1] was -22.4%; in test [2] it was 6.45%; in test [3], -0.4%; in test [4], -1.2%; in test [5], -1.35%; in test [6], 3.35%.

With `Cc1ccc(C(O)(c2ccc(C)cc2)c2ccccn2)cc1`, the growth inhibition in test [1] is -6.65%; in test [2] it was 16.9%; in test [3], -7%; in test [4], -13.8%; in test [5], 9.45%; in test [6], -35%.

In the case of `CN(C)c1ccc(N=Nc2ccc([As](=O)(O)O)cc2)cc1`, the growth inhibition is -23.1% in test [1]; -10.6% in test [2]; -11.8% in test [3]; -35.1% in test [4]; -5.15% in test [5]; -0.4% in test [6].

Regarding `COc1ccc(C(C#N)C(C)=O)cc1` (stereo unspecified), the growth inhibition in test [1] is 6.75%; in test [2] it was 4.85%; in test [3] it was 12.4%; in test [4], 4.45%; in test [5], -3.9%; in test [6] it was -12.4%.

On to `CN1CN(c2ccccc2)C2(CCN(CCc3cc4ccccc4o3)CC2)C1=O`, for which the growth inhibition in test [1] is -30.9%; in test [2] it was -10.1%; in test [3] it was -12.8%; in test [4], -28.9%; in test [5], 3.4%; in test [6], -22.2%.

On to `O=C1C=CC(=Nc2ccc(N(CCCl)CCCl)cc2)C=C1`, for which the growth inhibition in test [1] was 39.5%; in test [2], 18.8%; in test [3], 13.3%; in test [4] it was 3.5%; in test [5] it was 7.1%; in test [6], 3.5%.

For the origin of these results see PubChem BioAssay (NCI).
